Assay results: the supplement of paper PMC6555819

What was measured:
Assay in all cases: PBM binding z-score (relative to random genomic background probes); higher = stronger binding; sequences stand for … in GC…GCGATTGACAGCGTAGAATGAAGG
[1] = tested on: PPARg:RXRa DBDmut IVT, anti-RXR (DBD mutation: RXRa K156A/R161A, NR concentration 270 nM, RXRa partner concentration 90 nM)
Outline: (§1)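 For binding z-scores, the reference was random background probes on custom Agilent 4×180K protein-binding microarrays. These arrays were incubated 1 h with ligand-free nuclear receptor dimers in PBS pH 7.4, 2% milk, 0.02% Triton X-100, 1 mM DTT, 0.2 mg/mL BSA and 0.4 mg/ml salmon testes DNA. Fluorescence was scanned after antibody detection of each partner (one per run) and regression-normalized.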

[2] = tested on: PPARg:RXRa IVT, anti-PPARg (NR concentration 270 nM, RXRa partner concentration 90 nM)
Outline: as §1

[3] = tested on: PPARg DBDmut:RXRa IVT, anti-PPARg (DBD mutation: PPARg1 K132A/R137A, NR concentration 270 nM, RXRa partner concentration 90 nM)
Outline: as §1

[4] = tested on: PPARg DBDmut IVT, anti-PPARg (DBD mutation: PPARg1 K132A/R137A, NR concentration 270 nM)
Outline: as §1

[5] = tested on: PPARg homodimer (NR concentration 180 nM)
Outline: as §1

[6] = tested on: PXR:RXRa (NR concentration 270 nM, RXRa partner concentration 90 nM)
Outline: as §1

[7] = tested on: PXR homodimer (NR concentration 270 nM)
Outline: as §1

[8] = tested on: RARa:RXR (NR concentration 270 nM, RXRa partner concentration 90 nM)
Outline: as §1

[9] = tested on: RARa homodimer (NR concentration 270 nM)
Outline: as §1

[10] = tested on: RARb:RXRa (NR concentration 270 nM, RXRa partner concentration 90 nM)
Outline: as §1

Row | Sequence | PBM binding z-score [1] | PBM binding z-score [2] | PBM binding z-score [3] | PBM binding z-score [4] | PBM binding z-score [5] | PBM binding z-score [6] | PBM binding z-score [7] | PBM binding z-score [8] | PBM binding z-score [9] | PBM binding z-score [10]
1 | TCTTGTAGATCAATAGAGGTTATGAAAGTGCGCT | 1.9 | 1.34 | 0.208 | 0.487 | 0.327 | 2.9 | 0.0755 | 2.04 | 0.403 | 1.02
2 | GCAGACAGGTGGAACGCAGGTAACTCAGGGTGGC | -0.523 | -0.717 | -1.02 | -1.2 | -0.728 | -0.719 | -0.596 | -0.428 | -1.35 | -0.55
3 | GCTAGTTGGTCAGTAGAAGGTCACACACCGGTCG | 1.12 | 2.07 | -0.208 | 0.144 | 2.88 | 3.18 | 1.11 | 3.73 | 0.845 | 3.19
4 | ATATGTAGATTAGCTGGGGTCATTCAGACTAGGC | 1.08 | 1.54 | 1.36 | 1.4 | 1.47 | 5.46 | 2.56 | 5.47 | 1.07 | 2.59
5 | TCTTTTAGTTGAAGGGCAACCGACGAGTCCGTTT | 2.2 | 0.777 | 2.36 | 1.84 | 0.00638 | 0.764 | 0.475 | 0.383 | 0.199 | 1.65
6 | TCGAGTAGGTTATTCGGGGCATTCAGCCAACATA | 3.04 | 2.49 | -0.276 | -0.446 | -0.00227 | 0.948 | 0.669 | 0.746 | -0.612 | 0.781
7 | AGTCAAAGATCAGGACGAGGTAACGTAAAGCACG | -0.64 | 0.122 | 0.0525 | 0.169 | -0.153 | -0.236 | -0.419 | 0.336 | 0.445 | 0.247
8 | CTCGAAAGGTCGGTTGAGGTGAGGATACGGATAA | -0.21 | 1.07 | 0.312 | -0.445 | 1.24 | 3.06 | 0.154 | 2.64 | 0.262 | 3.18
9 | TGTCAAAGTCCAAAGGTAACGTAAGTATCCACAC | -0.118 | 1.79 | 0.417 | 1.16 | 0.272 | 0.511 | -0.0654 | 0.938 | 0.285 | 1.93
10 | CAAACTGGGTCAAGGTCAAAGTCGGTTTGTGCCA | 8.04 | 8.43 | 4.25 | 1.48 | 4.04 | 5.26 | 2.48 | 5.2 | 1.14 | 4.95
11 | CCTCGGAGGACACAAGGTCAGAGCTGTCCGCTTT | 0.831 | 0.883 | -1.16 | -1.74 | 1.72 | 2.35 | 0.133 | 2.25 | 0.096 | 3.46
12 | TTACCAAGGTGAAAGGTCCTTGATGCACGCCTTG | 2.49 | 4.34 | -0.24 | 0.133 | 0.166 | 1.1 | -0.666 | 2.31 | -0.838 | 1.93
13 | ATCGCTAGGTAAAGTTCAGTGAAAGATCGATAGA | -0.192 | 0.414 | -0.0288 | -0.241 | 0.606 | 1.42 | 1.26 | 0.812 | -0.216 | 2.37
14 | TCTCGGGGGACACGAAGGTCAGAGCTTTCCAGAG | 2.39 | 3.51 | 2.53 | 5.36 | 2.05 | 3.27 | 1.24 | 3.29 | 0.556 | 3.73
15 | ACTCGGAGGACAAAGGTCAGAGCGACGCCAGTGA | 0.874 | 3.53 | -0.107 | -0.757 | 3.73 | 4.04 | 0.438 | 4.89 | 0.829 | 4.57
16 | CGTACTGGGCCAAGGTCATTGATCAGTCAAAGCA | 4.15 | 4.66 | -0.787 | -0.351 | 1.31 | 3.51 | 1.34 | 3.71 | -0.0917 | 3.35
17 | GTTATTAGTTGAAAGGGCAACCGAATGATTCTCG | 1.31 | 1.82 | 1.34 | 1.6 | 3.38 | 1.26 | 1.4 | 1.87 | 3.11 | 2.55
18 | ACTAGTTGGTCAGGTGAGGTCACACACAATTCGG | 1.77 | 3.37 | 0.914 | 0.637 | 3.1 | 5.46 | 2.28 | 4.89 | 2 | 3.44
19 | GATACAGGGTCAGCTAGAGGCCTGAGTATGGAAA | 1.41 | 1.85 | -0.274 | -0.805 | 1.14 | 1.73 | -0.266 | 2.75 | -0.534 | 3.74
20 | ATCTCTGGGTAACCAAGTTCAGTGAATGCCGAAC | 3.23 | 2.59 | 0.324 | 1.24 | 0.00227 | 2.4 | 1.35 | 0.719 | -0.0126 | 1.24
21 | ATCGAACGGTCGAAGGTGAGTATACCCACCCGAA | -0.97 | 0.443 | 0.226 | -0.543 | -0.177 | -0.254 | -0.523 | 0.0689 | -0.549 | 1.05
22 | GCTAGCAGGCCCTTTGGGTCACTCAATGACGGGC | -0.306 | 0.697 | -0.724 | -0.795 | -0.401 | -0.203 | -0.555 | 0.51 | -0.612 | 0.879
23 | TCTAGTTGGTCACGGAGGCCACACACGACGGGTA | 2.18 | 2.47 | 0.779 | 0.634 | 0.778 | 0.694 | 0.425 | 0.748 | 0.249 | 2.16
